Here are results for six compounds from PubChem BioAssay.

The source made the active and inactive calls.

Experiment [1] in a line: binders of probe aFSTL3 on microarray, primary screen, stem cell growth factor project, biochemical, small-molecule microarray, fluorescence 635/667 (AID 1064).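 Note: measures binding of the biotinylated anti-FSTL3 antibody to printed compounds.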 Particulars: higher = more signal.
Experiment [2] is described as follows: binders from COS7 lysate, DM2A8 probe, primary screen, torsin A project, cell lysate, small-molecule microarray, fluorescence 635/667 (AID 1065). As to conditions: higher = more signal, COS7 lysate expressing mutant human TOR1A.
Experiment [3] in a line: binders of probe aFGF2 on microarray, primary screen, stem cell growth factor project, biochemical, small-molecule microarray, fluorescence 635/667 (AID 1067).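 Note: measures binding of biotinylated aFGF2 protein to printed compounds on slides; z-score merges feature fluorescence and signal-to-noise across triplicate slides.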 As to conditions: higher = more signal.
Experiment [4] can be described thus: binders of probe aFGF10 on microarray, primary screen, stem cell growth factor project, biochemical, small-molecule microarray, fluorescence 635/667 (AID 1071).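 Note: score merges 667 nm spot intensity and signal to noise from triplicate slides.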 Particulars: higher = more signal.
Experiment [5] deals with Neurogenic locus notch homolog protein 2 (Homo sapiens) (UniProt Q04721). The experiment can be described thus: Notch2 binders on small-molecule microarrays, primary screen, biochemical, small-molecule microarray, 635 nm fluorescence, stem cell growth factors (AID 1073). As to conditions: Notch2 binding, higher = more signal.
Neurogenic locus notch homolog protein 2 (Homo sapiens), sequence (Q04721 whole entry, looked up, canonical isoform): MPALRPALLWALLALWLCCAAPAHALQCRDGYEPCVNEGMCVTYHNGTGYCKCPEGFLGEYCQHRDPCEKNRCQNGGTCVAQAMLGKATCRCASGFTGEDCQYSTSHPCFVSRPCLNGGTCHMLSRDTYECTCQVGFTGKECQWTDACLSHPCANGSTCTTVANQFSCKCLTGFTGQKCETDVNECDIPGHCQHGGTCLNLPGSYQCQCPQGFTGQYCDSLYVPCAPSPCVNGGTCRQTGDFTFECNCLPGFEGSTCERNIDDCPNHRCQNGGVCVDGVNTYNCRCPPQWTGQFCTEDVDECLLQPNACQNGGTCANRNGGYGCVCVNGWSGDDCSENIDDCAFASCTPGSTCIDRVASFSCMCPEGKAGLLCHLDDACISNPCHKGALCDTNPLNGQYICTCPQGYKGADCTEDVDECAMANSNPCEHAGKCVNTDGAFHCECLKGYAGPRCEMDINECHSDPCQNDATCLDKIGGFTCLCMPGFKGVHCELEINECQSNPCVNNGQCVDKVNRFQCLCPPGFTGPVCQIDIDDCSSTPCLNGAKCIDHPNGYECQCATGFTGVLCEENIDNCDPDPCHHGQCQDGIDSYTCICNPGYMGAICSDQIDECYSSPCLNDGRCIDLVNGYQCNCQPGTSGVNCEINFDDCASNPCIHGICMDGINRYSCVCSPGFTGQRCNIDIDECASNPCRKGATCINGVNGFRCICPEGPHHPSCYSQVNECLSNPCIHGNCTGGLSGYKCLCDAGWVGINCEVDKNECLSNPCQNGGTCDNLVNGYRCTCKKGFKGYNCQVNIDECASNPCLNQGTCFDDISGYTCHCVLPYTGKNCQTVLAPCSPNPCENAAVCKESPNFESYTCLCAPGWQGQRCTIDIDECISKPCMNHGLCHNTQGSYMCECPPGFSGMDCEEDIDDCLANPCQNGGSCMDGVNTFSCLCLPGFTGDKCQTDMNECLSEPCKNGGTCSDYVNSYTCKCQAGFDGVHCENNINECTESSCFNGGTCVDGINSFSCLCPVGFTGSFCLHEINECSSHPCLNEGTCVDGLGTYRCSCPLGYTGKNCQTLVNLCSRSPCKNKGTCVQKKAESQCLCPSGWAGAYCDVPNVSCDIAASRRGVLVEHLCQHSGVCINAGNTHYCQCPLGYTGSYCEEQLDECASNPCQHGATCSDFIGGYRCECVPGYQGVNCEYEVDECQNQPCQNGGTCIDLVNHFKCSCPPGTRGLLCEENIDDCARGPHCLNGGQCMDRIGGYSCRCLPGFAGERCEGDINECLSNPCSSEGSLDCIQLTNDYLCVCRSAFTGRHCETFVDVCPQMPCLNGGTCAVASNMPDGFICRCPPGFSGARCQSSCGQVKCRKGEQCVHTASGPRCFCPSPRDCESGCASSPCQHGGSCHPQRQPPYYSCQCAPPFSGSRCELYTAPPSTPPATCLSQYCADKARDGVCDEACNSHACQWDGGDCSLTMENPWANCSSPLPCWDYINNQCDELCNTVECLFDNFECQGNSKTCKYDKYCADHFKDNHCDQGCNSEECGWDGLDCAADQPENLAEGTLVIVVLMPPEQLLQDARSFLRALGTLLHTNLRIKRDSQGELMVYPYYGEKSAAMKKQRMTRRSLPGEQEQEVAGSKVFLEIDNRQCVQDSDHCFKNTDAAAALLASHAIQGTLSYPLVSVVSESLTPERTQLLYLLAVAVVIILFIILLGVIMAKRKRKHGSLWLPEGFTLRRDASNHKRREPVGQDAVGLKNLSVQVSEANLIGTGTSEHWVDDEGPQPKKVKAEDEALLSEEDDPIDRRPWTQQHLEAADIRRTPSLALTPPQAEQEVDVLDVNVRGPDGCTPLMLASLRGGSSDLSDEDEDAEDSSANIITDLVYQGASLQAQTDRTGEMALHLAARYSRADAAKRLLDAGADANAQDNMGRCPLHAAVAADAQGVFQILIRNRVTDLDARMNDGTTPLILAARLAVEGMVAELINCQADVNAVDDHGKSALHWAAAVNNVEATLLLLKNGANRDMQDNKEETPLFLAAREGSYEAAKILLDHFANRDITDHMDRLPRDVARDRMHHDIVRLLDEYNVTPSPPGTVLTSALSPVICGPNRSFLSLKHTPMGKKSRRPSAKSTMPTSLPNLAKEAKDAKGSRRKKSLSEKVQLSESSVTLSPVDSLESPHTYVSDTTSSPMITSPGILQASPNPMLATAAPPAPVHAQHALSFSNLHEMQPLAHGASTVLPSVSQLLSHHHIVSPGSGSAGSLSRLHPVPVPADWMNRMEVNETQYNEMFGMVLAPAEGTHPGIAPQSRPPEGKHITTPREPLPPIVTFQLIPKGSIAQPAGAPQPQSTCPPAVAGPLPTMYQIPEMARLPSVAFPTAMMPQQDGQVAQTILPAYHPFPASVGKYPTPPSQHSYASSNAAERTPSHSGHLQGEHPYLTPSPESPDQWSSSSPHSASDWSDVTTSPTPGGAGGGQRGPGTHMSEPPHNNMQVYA
For experiment [6], the target named is Pro-neuregulin-1, membrane-bound isoform (Homo sapiens) (UniProt Q02297). Nature of the experiment: NRG1 binders on small-molecule microarrays, primary screen, psychiatric disease protein project, biochemical, small-molecule microarray, fluorescence 635/667 (AID 1075).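 Note: score combines 667 nm spot fluorescence with signal to noise.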 As to conditions: NRG1 binding, 635 nm fluorescence, higher = more signal.
Pro-neuregulin-1, membrane-bound isoform (Homo sapiens), sequence (Q02297 whole entry, looked up, the tested form may be a part, canonical isoform): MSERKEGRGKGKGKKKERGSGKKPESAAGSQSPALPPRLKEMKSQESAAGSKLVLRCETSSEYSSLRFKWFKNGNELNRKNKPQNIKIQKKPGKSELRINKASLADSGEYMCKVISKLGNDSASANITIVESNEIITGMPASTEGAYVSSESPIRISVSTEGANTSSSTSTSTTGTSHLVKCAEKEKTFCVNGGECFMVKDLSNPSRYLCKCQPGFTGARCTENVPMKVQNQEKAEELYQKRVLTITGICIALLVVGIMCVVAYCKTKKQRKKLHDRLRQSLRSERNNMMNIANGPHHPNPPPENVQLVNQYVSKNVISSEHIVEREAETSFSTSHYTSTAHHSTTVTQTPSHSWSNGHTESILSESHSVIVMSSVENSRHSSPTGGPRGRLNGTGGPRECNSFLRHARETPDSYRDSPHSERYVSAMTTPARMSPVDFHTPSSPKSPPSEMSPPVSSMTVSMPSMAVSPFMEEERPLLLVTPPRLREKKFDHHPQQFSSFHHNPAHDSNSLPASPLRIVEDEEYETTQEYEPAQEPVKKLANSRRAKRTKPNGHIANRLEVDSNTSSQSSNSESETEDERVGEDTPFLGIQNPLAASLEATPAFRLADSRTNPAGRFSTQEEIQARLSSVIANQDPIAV
For experiment [7], the system named is Neuregulin-1 EGF-like domain. Nature of the experiment: binders of neuregulin-1 EGF-like domain, primary screen, biochemical, small-molecule microarray, 635 nm fluorescence (AID 1081).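 Note: binding of the protein to compounds printed on small-molecule microarray slides.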 As to conditions: small-molecule microarray binding, higher = more signal.
The nature of experiment [8]: FRG1 promoter luciferase signal modulators, primary screen, FRG1 inhibition for FSHD, cell-based, C2C12 myotubes, firefly/Renilla luciferase, luminescence (AID 1084). As to conditions: higher = more signal, called active from +8 up or from −8 down.
A short description of experiment [9]: binders of probe aFST on microarray, primary screen, stem cell growth factor project, biochemical, small-molecule microarray, fluorescence 635/667 (AID 1086).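 Note: score merges 667 nm fluorescence with signal-to-noise of each printed compound spot.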 Particulars: higher = more signal.
Experiment [10] is described as follows: binders of probe aHhip on microarray, primary screen, stem cell growth factor project, biochemical, small-molecule microarray, fluorescence 635/667 (AID 1087).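 Note: score merges spot fluorescence at 667nm with spot signal to noise ratio.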 As to conditions: higher = more signal.
Experiment [11] relates to PRMT1 (protein arginine N-methyltransferase 1). The experiment can be described thus: PRMT1 binders on small-molecule microarrays, primary screen, biochemical, small-molecule microarray, 635 nm fluorescence (AID 1088).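 Note: binding of Prmt1 protein to compounds spotted on small-molecule microarray slides.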 Particulars: small-molecule microarray binding, higher = more signal.
The nature of experiment [12]: yeast growth modulation, basal conditions, primary screen, YJM789 clinical isolate, OD600, 24 h (AID 1089).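 Note: growth of clinical yeast isolate S. cerevisiae YJM 789 seeded 1000 cells per well; test concentration not given here.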 As to conditions: S. cerevisiae YJM789 growth, higher = more signal, called active from +8 up or from −8 down.
Experiment [13] can be described thus: fission yeast growth modulation, primary screen, strain 972, OD600, 24 h, no modulator (AID 1090).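 Note: basal condition with compound alone and no growth modifier present; test concentration not given here.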 Particulars: S. pombe 972 growth, higher = more signal, called active from +8 up or from −8 down.
Experiment [14] can be described thus: S. cerevisiae growth modulation with rapamycin, primary screen, strain BY4716, OD600, 96 h (AID 1091). Note: test concentration not given here. Particulars: higher = more signal, called active from +8 up or from −8 down.
For experiment [15], the target named is Torsin-1A-interacting protein 2 (Homo sapiens) (UniProt Q8NFQ8). Nature of the experiment: LULL1 binders on small-molecule microarray, primary screen, cell lysate, human LULL1 lysate, 635/667 nm fluorescence (AID 1092).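 Note: score merges per-feature 667 nm fluorescence with signal-to-noise.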 Particulars: hLULL1 lysate binding, 635 nm fluorescence, higher = more signal.
Torsin-1A-interacting protein 2 (Homo sapiens), sequence (Q8NFQ8 whole entry, looked up): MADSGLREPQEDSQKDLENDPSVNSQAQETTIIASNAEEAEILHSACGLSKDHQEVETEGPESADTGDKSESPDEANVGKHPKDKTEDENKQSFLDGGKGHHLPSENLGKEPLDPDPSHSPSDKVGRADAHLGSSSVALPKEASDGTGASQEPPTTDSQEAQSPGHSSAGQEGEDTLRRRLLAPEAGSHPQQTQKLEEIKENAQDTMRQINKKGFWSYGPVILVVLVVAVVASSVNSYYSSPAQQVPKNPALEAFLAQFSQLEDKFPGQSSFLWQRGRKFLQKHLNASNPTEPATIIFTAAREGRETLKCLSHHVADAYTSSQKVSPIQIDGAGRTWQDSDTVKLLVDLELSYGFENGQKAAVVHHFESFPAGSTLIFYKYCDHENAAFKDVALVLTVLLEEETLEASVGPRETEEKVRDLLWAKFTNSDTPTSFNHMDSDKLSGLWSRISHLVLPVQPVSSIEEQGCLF
Experiment [16] can be described thus: E. coli growth modulation, two-sided OD650, primary screen, E. coli filamentation project, strain DRC41, 24 h (AID 1093).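 Note: MC1000 strain lacking acrAB efflux and sulA so SOS filamentation is blocked; test concentration not given here.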 As to conditions: OD650, 24 h, higher = more signal, called active from +8 up or from −8 down.
Experiment [17] can be described thus: small-molecule microarray binders of probe aLefty2, primary screen, biochemical, biotinylated probe, 635/667 nm fluorescence (AID 1094).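 Note: score merges spot fluorescence near 667 nm with spot signal-to-noise ratio.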 Particulars: higher = more signal.
The test system of experiment [18] is Noggin (protein binding on small-molecule microarray). The experiment can be described thus: Noggin binders on small-molecule microarray, primary screen, biochemical, 635/667 nm fluorescence (AID 1095).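 Note: score merges 667 nm feature fluorescence with signal to noise over triplicate slides.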 As to conditions: 635 nm fluorescence, higher = more signal.
Experiment [19] concerns the target Neurogenic locus notch homolog protein 3 (Homo sapiens) (UniProt Q9UM47). Nature of the experiment: NOTCH3 binders on small-molecule microarray, primary screen, biochemical, 635/667 nm fluorescence (AID 1096). Particulars: NOTCH3 binding, 635 nm fluorescence, higher = more signal.
Experiment [20] in a line: small-molecule microarray binders of probe aEGFR, primary screen, biochemical, biotinylated probe, 635/667 nm fluorescence (AID 1097).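 Note: probe is a biotinylated anti-EGFR antibody binding compounds printed on slides; score combines fluorescence near 667 nm and signal to noise of each spot.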 Particulars: higher = more signal.

In the case of `CC(C)N1C(=O)C[C@@](C(=O)NCCN2CCOCC2)(c2ccc([N+](=O)[O-])cc2)[C@H]1c1ccc(CO)cc1`, the composite z-score in experiment [1] is 0.489; in experiment [2], -0.32; in experiment [3], -0.21; in [4], -0.692; in experiment [5], -0.575; in experiment [6], 0.543. The composite z-score was 0.851 in [7]; -1.1 in experiment [9]; -0.0708 in [10]; 0.266 in experiment [11]; 3.61 in experiment [15]; -0.001 in experiment [17]. Also, the composite z-score is 0.193 in [18], -0.958 in experiment [19] and -0.228 in experiment [20]. The z-score in [8] was 1.08 (inactive); in experiment [12], -1.77 (inactive); in experiment [13], -0.274 (inactive); in experiment [14] it was -1.76 (inactive); in [16], 0.214 (inactive).
For `CCOC(=O)C[C@H]1[C@H](OC(=O)Cc2ccc3c(c2)OCO3)[C@@H](NC(=O)c2ccc3ccccc3n2)c2cc(OCCCO)ccc2N1C(=O)Cc1ccc(OC)cc1`, the composite z-score in experiment [1] is -0.238; in experiment [2] it was 0.38; in [3], -0.0785; in [4] it was 0.205; in experiment [5] it was 0.761; in experiment [6] it was 1.17. Moreover, the composite z-score in [7] is 0.38; in experiment [9] it was 0.447; in [10], -0.0994; in experiment [11] it was 0.742; in experiment [15], 1.34; in [17] it was 0.0071. The values for the composite z-score in experiment [18], in [19] and in [20] were 1.25, 0.55 and -0.103, respectively. For the same compound, the z-score in [8] is -0.876 (inactive); in [12] it was -2.25 (inactive); in [13], 0.154 (inactive); in experiment [14], -0.107 (inactive); in experiment [16], 0.647 (inactive).
As to `CCCC#C[Si](O[C@H](CC)c1cn(Cc2ccccc2)nn1)(C(C)C)C(C)C`, the composite z-score in experiment [1] is -0.0658; in experiment [2], 0.0418; in experiment [3], 0.0252; in experiment [4], 0.435; in [5], 0.734; in [6], 0.53. Also, the composite z-score in experiment [7] is 1.02; in [9], 0.278; in experiment [10] it was -0.166; in experiment [11], 1.49; in experiment [15], 1.72; in [17], 0.052. In addition, the composite z-score in [18] came to 1.31; in experiment [19] it was 1.09; in experiment [20] it was 0.0458. Moreover, the z-score was 0.403 (inactive) in experiment [8]; -1.25 (inactive) in [12]; -14.6 (active) in experiment [13]; -3.55 (inactive) in experiment [14]; 0.657 (inactive) in [16].
With `O=C(NCC(O)CO)[C@@]1(CCS(=O)(=O)c2ccccc2)N=C(c2ccc(OCCCO)cc2)O[C@H]1c1ccccc1` (stereo not given in full), the composite z-score worked out at 0.715 in [1]; 0.965 in experiment [2]; 0.123 in [3]; 0.223 in experiment [4]; 0.429 in experiment [5]; 1.96 in experiment [6]. Also, the composite z-score in [7] stood at 1.33; in experiment [9], 0.544; in experiment [10] it was 0.0302; in experiment [11] it was 0.845; in experiment [15], 3.56; in experiment [17] it was 0.471. Further, the results for the composite z-score in experiment [18], in experiment [19] and in experiment [20] were -0.562, -0.196 and 0.144, respectively. Further, the z-score is 2.37 (inactive) in experiment [8]; -0.717 (inactive) in experiment [12]; -0.908 (inactive) in experiment [13]; -0.163 (inactive) in [14]; -0.328 (inactive) in experiment [16].
`O=C1O[C@H](c2ccccc2)[C@H](c2ccccc2)N2[C@H]1[C@@H](C(=O)O)[C@]1(C(=O)Nc3ccc(C#CCCO)cc31)[C@H]2c1ccc(OCCO)cc1`: the composite z-score in experiment [1] is 0.282; in experiment [2], 1.12; in experiment [3] it was -0.12; in experiment [4] it was 0.826; in [5], 0.89; in [6] it was 1.86. The composite z-score is 1.28 in [7]; 0.101 in experiment [9]; 0.189 in experiment [10]; 0.862 in [11]; 1.98 in experiment [15]; 0.547 in experiment [17]. The composite z-score is 0.452 in experiment [18], 0.105 in experiment [19] and -0.0304 in experiment [20]. Moreover, the z-score in experiment [8] is -0.708 (inactive); in experiment [12], 0.19 (inactive); in [13], -0.428 (inactive); in experiment [14], -0.502 (inactive); in experiment [16], 1.71 (inactive).
With `CC(C)NC(=O)[C@@]1(C)c2ccccc2C(=O)N(Cc2ccccc2)[C@H]1c1ccc(CO)cc1`, the composite z-score was 0.267 in experiment [1]; 0.824 in experiment [2]; -0.169 in [3]; -0.548 in experiment [4]; -1.12 in experiment [5]; 1 in [6]. Also, the composite z-score in experiment [7] is 0.814; in [9], -0.875; in experiment [10], -0.291; in [11], 1.53; in experiment [15], 3.22; in [17], -0.13. For the same compound, the composite z-score in experiment [18] was -0.644; in experiment [19], -0.554; in experiment [20], -0.0035. Besides, the z-score in experiment [8] is -2.47 (inactive); in experiment [12] it was -1.46 (inactive); in experiment [13] it was 0.138 (inactive); in [14], -0.932 (inactive); in experiment [16], 1.11 (inactive).
